Values without a mark were called inactive.
system: Vero E6 infected with SARS-CoV-2; experiment: inhibition of SARS-CoV-2 cytopathic effect; higher = more antiviral protection, active = above 15; conditions: 10000 nM; 48 h

Structure (SMILES) | inhibition of SARS-CoV-2 cytopathic effect [%]
Nc1nc(=O)c2c([nH]1)NCC(CNc1ccc(C(=O)N[C@@H](CCC(=O)O)C(=O)O)cc1)N2C=O (stereo partly drawn) [leucovorin] | -0.745
N[C@H](CO)C(=O)O [D-serine] | 1.69
CC(C)[C@H](N)C(=O)OCCOCn1cnc2c(=O)nc(N)[nH]c21 [valaciclovir] | -2.93
NCC1OC(C23CC4CC(CC(C4)C2)C3)Cc2c1ccc(O)c2O (stereo not drawn) | -6.39
C#CCN(C)[C@H](C)Cc1ccccc1 [selegiline] | -0.75
O=C(Nc1nc(-c2cc(Cl)cs2)c(N2CCN(C3CCCCC3)CC2)s1)c1cnc(N2CCC(C(=O)O)CC2)c(Cl)c1 [avatrombopag] | -0.97
CC(=C(CCO)SSCC1CCCO1)N(C=O)Cc1cnc(C)nc1N (stereo in doubt) [fursultiamine] | -2.11
O=c1[nH]c2ccccc2n1C1CCN(CCOc2ccccc2)CC1 [oxiperomide] | 2.21
Cc1coc2c1C(=O)C(=O)c1c-2ccc2c1CCCC2(C)C [tanshinone-IIA] | -6.78
CNC(=O)Oc1cccc2ccccc12 [carbaril] | -0.51
CC(=O)NO [acetohydroxamic-acid] | 3.32
COc1cc(OC)c(C(=O)CCCCN2CCC3(CC2)NC(=O)NC3=O)cc1NS(=O)(=O)c1ccc(C(F)(F)F)cc1 | 0.94
Nc1nc(O)c2nc(Br)n([C@@H]3O[C@@H]4COP(=O)(O)O[C@H]4[C@H]3O)c2n1 [8-bromo-cGMP] | 1.61

From the supplement of paper PMC13380429
